Assay results published in PubChem BioAssay (NCI).
This is part of a sample that, as a whole, favours compounds with a hit. Of some 79,000 tested, about 15% had one in any assay. A number with no mark means an inactive call. The source made the active and inactive calls. Rule as the data show it: active = growth inhibition above about 70%; inactive = the rest.

test: NCI Yeast Anticancer Drug Screen. Data for the mlh1 rad18 strain (AID 175); conditions: S. cerevisiae mlh1 rad18 strain growth inhibition; at 50.0 µM; stronger effect = higher value
In short: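 Inhibition values reflect reduced growth of mutant yeast versus vehicle-treated controls following compound exposure; the mutations affect DNA damage repair.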

Q: With Cc1nc(-[n+]2nc(-c3ccccc3)nn2-c2ccccc2)sc1C as the compound, how does the growth inhibition read?
A: Its growth inhibition is 7.4%.

Q: Which growth inhibition does the source give for CC(=O)[C-](C(C)=O)c1ccccc1.CC(=O)[C-](C(C)=O)c1ccccc1.CC(=O)[C-](C(C)=O)c1ccccc1.[Cl-].[Zr+4] here?
A: The growth inhibition was 1.65%.

Q: For O=C1NC(N/N=C\c2ccccc2)=N/C1=C/c1ccc(Cl)cc1, which growth inhibition is on record?
A: The growth inhibition was -1.85%.

Q: With CC1(C)Oc2ccc3c(=O)cc(-c4ccc(F)cc4)oc3c2C1C(=O)O (centres undefined) as the compound, how does the growth inhibition read?
A: The growth inhibition was -28.8%.

Q: For C=C1C(=O)OC2/C=C(\CO)CC/C=C(\CO)CC(OC(=O)C(C)C)C12 (centres undefined), which growth inhibition is on record?
A: The growth inhibition was -41.5%.

Q: For N#CC(=S)Nc1ccc(F)cc1, which growth inhibition is on record?
A: Its growth inhibition is -5.8%.

Q: With COC(=O)c1cnn2c1n[n+]([O-])c1ccccc12 as the compound, how does the growth inhibition read?
A: Its growth inhibition is -8%.

Q: With Cc1ccc(OC2CC(n3cnc4ncnc(Cl)c43)OC2Oc2ccc(C)cc2)cc1 (centres undefined) as the compound, how does the growth inhibition read?
A: Its growth inhibition is -33.8%.

Q: Which growth inhibition does the source give for c1ccc(-c2cccc3ccccc23)cc1 here?
A: Its growth inhibition is 16.4%.

Q: With O=C(O)c1cn(C2CC2)c2cc(N3CCNCC3)c(F)cc2c1=O as the compound, how does the growth inhibition read?
A: Its growth inhibition is -0.35%.

Q: With Cn1cnc2c(=O)[nH]c(=O)[nH]c21 as the compound, how does the growth inhibition read?
A: The growth inhibition was 10.2%.

Q: Which growth inhibition does the source give for COc1c2c(c3c(c1OC)c(=O)c1ccccc1n3C)OCO2 here?
A: The growth inhibition was 13.2%.

Q: For CCCCCCCCCC(O)CC(=O)c1c(O)cccc1O (centres undefined), which growth inhibition is on record?
A: The growth inhibition was 78.7% (active).

Q: Which growth inhibition does the source give for O=S(=O)(O)c1cc(O)c2c(O)cc(S(=O)(=O)O)cc2c1 here?
A: The growth inhibition was -4.7%.

Q: Which growth inhibition does the source give for CCOC(=O)C(=O)C(CCC(=O)c1ccc2ccccc2c1O)C(=O)OCC (centres undefined) here?
A: The growth inhibition was -35.9%.

Q: With CCOC(=O)COc1cc(-c2ccccc2)nc2cc(F)ccc12 as the compound, how does the growth inhibition read?
A: Its growth inhibition is -25.9%.

Q: With C=C1CCN(c2ccccc2)C1=O as the compound, how does the growth inhibition read?
A: Its growth inhibition is -4.55%.

Q: With O=c1c2ccccc2nc(-c2ccccc2)n1/N=C/c1ccccc1[N+](=O)[O-] as the compound, how does the growth inhibition read?
A: Its growth inhibition is -56.2%.

Q: Which growth inhibition does the source give for CCC(C)C1(O)OC2CC3(C)OC(=CC3=O)/C(C)=C\C3OC(=O)C1(C)C32 (centres undefined) here?
A: Its growth inhibition is -35.9%.

Q: Which growth inhibition does the source give for COc1ccc2c(c1)N(C(C)=O)CN1C(=O)CCC21 (centres undefined) here?
A: The growth inhibition was -66%.

Q: Which growth inhibition does the source give for COc1ccc2nc(NC(=O)/C(C#N)=C/c3ccccc3)sc2c1 here?
A: The growth inhibition was -5.7%.

Q: Which growth inhibition does the source give for CC1=C(/C=C/C(C)=C/C=C/C(C)=C/C(=O)Nc2ccc(O)cc2)C(C)(C)CCC1 here?
A: The growth inhibition was -13.2%.

Q: For COC(=O)c1nc(Br)cnc1N, which growth inhibition is on record?
A: Its growth inhibition is -0.45%.

Q: Which growth inhibition does the source give for COc1cc2c(cc1-c1coc3cc(O)ccc3c1=O)OCO2 here?
A: The growth inhibition was -42.6%.

Q: Which growth inhibition does the source give for CC1CC2(OC2C)C(=O)OC2CCN(C)C/C=C(/COC(=O)C1(C)O)C2=O (centres undefined) here?
A: Its growth inhibition is -52%.

Q: For O=C(/C=C/c1ccccc1)Nc1ccccc1, which growth inhibition is on record?
A: Its growth inhibition is 35.6%.

Q: Which growth inhibition does the source give for CC1=CC(=O)c2ccc(C)cc2C1=O here?
A: The growth inhibition was 5.85%.

Q: For O=C1C=CC=C/C1=C1\N=C(c2ccccc2OCC(=O)c2ccc(Br)cc2)SS1, which growth inhibition is on record?
A: Its growth inhibition is -43.5%.

Q: For CCOc1cc2c(cc1O)C=C[C@@H]1[C@@H]2CC[C@]2(C)[C@@H](O)CC[C@@H]12, which growth inhibition is on record?
A: Its growth inhibition is 25.7%.

Q: With Cc1ccc2c(sc(-c3ccc4c(c3)sc(-c3ccc5c(c3)sc(-c3ccc(N(C)C)cc3)[n+]5C)[n+]4C)[n+]2C)c1S(=O)(=O)O (tested in a mixture with another compound) as the compound, how does the growth inhibition read?
A: The growth inhibition was 70.4% (active).

Q: With COc1ccc(N=C(C)C(C)=Nc2ccc(OC)cc2)cc1 as the compound, how does the growth inhibition read?
A: Its growth inhibition is -17.7%.

Q: Which growth inhibition does the source give for COc1ccc2nc(N/N=C/c3ccc(C)s3)cc(C)c2c1 here?
A: Its growth inhibition is 24.6%.

Q: Which growth inhibition does the source give for O=C1c2cccnc2-c2nccc3ccnc1c23 here?
A: Its growth inhibition is -37.7%.

Q: Which growth inhibition does the source give for CNC(=S)/C(=N\Nc1nc[nH]c1C(N)=O)C(N)=S here?
A: The growth inhibition was 21.1%.

Q: With COc1cc(N(CCC#N)CCC#N)ccc1/C(N=Nc1ccc(Cl)cc1)=N/NC(=O)c1cc(Br)ccc1O as the compound, how does the growth inhibition read?
A: Its growth inhibition is 52%.

Q: With O=C(Nc1cccc(NC(=O)C(=O)C2CCC3=C(Sc4ccccc4N3)C2=O)n1)C(=O)C1CCC2=C(Sc3ccccc3N2)C1=O (centres undefined) as the compound, how does the growth inhibition read?
A: Its growth inhibition is 1.2%.

Q: Which growth inhibition does the source give for COC(=O)C(=O)C(C(=O)C(=O)Nc1ccccc1C(C)=O)c1nc2ccc(C(=O)c3ccccc3)cc2[nH]c1=O (centres undefined) here?
A: The growth inhibition was 24.5%.

Q: With [O-]c1ccccc1/C=N/C(/N=C/c1ccccc1[O-])c1ccccc1O.[O-]c1ccccc1/C=N/C(/N=C/c1ccccc1[O-])c1ccccc1O.[Zr+4] as the compound, how does the growth inhibition read?
A: The growth inhibition was 2.4%.

Q: Which growth inhibition does the source give for OCc1ccccn1 here?
A: The growth inhibition was 16.7%.
